Measurements published in PubChem BioAssay (NCI).
About 83,000 compounds went through this panel and 20% of them were active in at least one assay; those are over-represented in the sample as a whole.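 Plates (96-well) were seeded with cells, treated with compound at one concentration, and incubated for 48 hours before percent growth was determined.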 A number with no mark means an inactive call. Activity calls are given as the source filed them.

Each compound was assayed on MCF7 breast (assay: NCI-60 one-dose screen, 48 h (100 = growth as untreated, 0 = no growth, -100 = all killed)). Details: 10 µM unless noted.
Method: Growth inhibition of the MCF7 human tumor cell line is measured as a screen for anti-cancer activity. Cells are grown in 96 well plates and exposed to the test compound for 48 hours. Compounds are tested at a single concentration, which is 10^-5 M for most compounds. The reported endpoint is percent growth (GI% or GIPRCNT), where numbers from 0 - 100% represent growth inhibition, and numbers from -100% - 0 represent cell death. For example, a value of 40 represents 60% growth inhibition. A value of 0 means no net growth occurred over the course of the experiment. A value of -40 indicates 40% of cells at the beginning of the experiment died by the end of the experiment. A value of -100 means all cells are dead at the end of the experiment.
NCI-60 Human Tumor Cell Lines Screen was performed using the standard one-dose NCI protocol, which is described in more detail at https://dtp.cancer.gov/discovery_development/nci-60/default.htm.
Compounds with GIPRCNT values below 10 were considered active. Activity score was based on GIPRCNT using the following formula: […]
Score is 0 for GIPRCNT values of 100 or above, 50 for GIPRCNT values of 0, and 100 for GIPRCNT values of -100.
With `NCCOc1ncccc1/C=C1\C2C=CC=CC2C2C=CC(F)=CC12` (stereo not given) the growth was 11.8%. Work on `CNc1ccc(Nc2cccc(C)c2)c2c1C(=O)c1ccccc1C2=O` yielded a growth of 10.2%. With `N#Cc1c(-c2ccc(Cl)cc2)nc(NCCO)[nH]c1=O` the growth was 95.3%. For `CCN(CC)CCCNc1nc2ccccc2c2c(=O)c3cc(Cl)ccc3sc12`, the growth was 44.4%. `COc1ccc([C@H]2c3cc(OC)c(OC)cc3C=C(C=O)C2CO)cc1OC` (stereo not given in full) was tested, and the growth was 18.5%. Compound `COc1cc(CNS(=O)(=O)c2ccc(C)cc2)ccc1OCc1cn(-c2ccccc2)nn1` has a growth of 92.7%. For `CSc1ccc2c(c1)c(CCN)c(C)n2Cc1ccc(Cl)c(Cl)c1`, the growth was -68.9% (active). `NCCCNc1nc2ccc(Cl)cc2c2c(=O)c3cc(F)ccc3sc12` gave a growth of 47.2%. Work on `COc1ccc(N)c(N)c1` yielded a growth of 60.2%. In the case of `COc1ccc(C(=O)C(C)C)c2ccccc12`, the growth is reported as 107%. Compound `COc1ccc(C2NC(=O)C(C#N)c3c2sc2c(F)cccc32)c(OC)c1` (stereo not given) has a growth of 24.5%. In the case of `C(=N/Nc1ncnc2nc[nH]c12)/c1ccccn1`, the growth is reported as 22.9%. With `NCCOc1ncccc1/C=C1\c2ccccc2-c2ccc(C(F)F)cc21` the growth was 21.6%. `COc1ccc2sc3c(NCCCN(C)C)nc4ccccc4c3c(=O)c2c1` showed a growth of 41.5%. With `Cc1c(C(=O)NCCN2CCOCC2)cn2ncnc(Oc3ccc(NC(=O)Nc4ccc(Cl)c(C(F)(F)F)c4)cc3)c12` the growth was 7.07% (active). Compound `CNC(=O)c1[nH]cc(-c2ccccc2)c1-c1cc(OC)c2c(c1OC)OCO2` has a growth of 99.9%. Work on `NC(=O)Nc1ccc2ncnc(Nc3ccc(Cl)cc3)c2c1` yielded a growth of 86.5%. For `Clc1ccc2c(c1)N(CCCN1CCCC1)c1ccccc1S2`, the growth was 6.29% (active). Work on `COc1ccc(-c2ncnc3c2ncn3CC#CCCl)cc1` yielded a growth of 35.7%. In the case of `CCCCCCCCCCCCCCCCCC1OCC(COC(=O)O[C@]2(CC)C(=O)OCc3c2cc2n(c3=O)Cc3cc4ccccc4nc3-2)O1` (stereo not given in full), the growth is reported as 44.4%. `C/C(=C\C(=O)c1ccc(Cl)cc1)c1ccc(Cl)cc1` gave a growth of 19.4%. `C=C(C)C1CCC2(C)OC2C1` (stereo not given) gave a growth of 105%. With `CCOC(=O)NCCc1ccccc1` the growth was 99.1%. `COc1cccc(-c2nn(-c3ccccc3)cc2-c2ccnc(N3CCOCC3)c2)c1` gave a growth of 87%. `O=C(N/N=C/[C@@H](O)[C@H](O)[C@H](O)CO)c1ccc(NC(=O)c2cccnc2)cc1` showed a growth of 92.6%. With `C[C@H](C(=O)Nc1ccc(S(N)(=O)=O)cc1)S(=O)(=O)c1ccccc1` the growth was 96.1%. For `Cc1cccc2c(=O)c3c(sc12)c(NCc1ccccc1)nc1ccccc13`, the growth was 27.2%. For `Brc1c[n+](Cc2ccc3ccccc3c2)cn1Cc1ccc2ccccc2c1`, the growth was 14.3%. `Cc1[nH]c(C(=O)Nc2ccc(C(=O)N3CCNCC3)cc2OC(C)C)c(Cl)c1Cl` showed a growth of 60%. With `CCOC(=O)Nc1ccc(-c2nc(-c3cccc(OC)c3)c(-c3ccnc(Br)c3)[nH]2)cc1` the growth was 17.3%. With `O=C(/C=C/c1sc(Cl)nc1Cl)c1ccc(Br)cc1` the growth was 27.9%. In the case of `COc1cccc(-c2nc(-c3ccc(NC(=O)c4ccccc4)cc3)[nH]c2-c2ccnc(Br)c2)c1`, the growth is reported as 14.7%. `Cc1ccc2nc(NC(=O)CSc3nc(Cl)c(C#N)c(-c4ccccc4)n3)sc2c1` showed a growth of 91.7%. In the case of `O=c1c2cccc(Cl)c2sc2c(NCCCNCCO)nc3ccccc3c12`, the growth is reported as 15.3%. For `O=C(Nc1ccc(-c2nc(-c3cccc(OCCN4CCOCC4)c3)c(-c3ccnc(Br)c3)[nH]2)cc1)c1ccccc1`, the growth was -46% (active). `CC1=C(SCCC(=O)OC(C[Se]C2=C(C)C(=O)c3ccccc3C2=O)C(=O)NC(C)(C)C)C(=O)c2ccccc2C1=O` (stereo not given) was tested, and the growth was -63.5% (active). With `CCOC(=O)Cn1c(C)c(/C=N/NC(=O)c2cc3c(ccc4ccccc43)o2)c2ccccc21` the growth was 17%. For `C#Cc1cccc(NC(=O)Nc2ccccc2NC(=O)CCl)c1`, the growth was 0.96% [8.25 µM] (active). `O=C(CCOCCNC(=O)COc1ccc2c(c1)OCC(c1ccc(F)cc1)C2=O)NCCCC(O)(P(=O)(O)O)P(=O)(O)O` (stereo not given) was tested, and the growth was 89%. For `COc1nc2ccc(C)cc2cc1-c1nc2c(cnn2-c2ccc(Br)cc2)c(=O)[nH]1`, the growth was 21.8%.
